An excerpt weighted towards active compounds, which were near 12% of everything screened.
Shiga inhibitor = Shiga toxin inhibition; Vero cells, Shiga toxin protein synthesis inhibition reporter; AID 2315; 290,000 tested, 9.2% active; inhibition, % at 38.7 µM; in the data active = inhibition mostly above about 28%, no sharp cut-off; inactive = mostly below about 43%; also: 0% is about no effect
Sm TGR block = blocks Schistosoma mansoni thioredoxin glutathione reductase | purified TGR, DTNB reduction, TNB absorbance 405 nm | Q962Y6 | AID 485364 | Potency, µM (doses to about 114 µM), inactives show at the highest dose activity change, negative = inhibition, most hits filed as inhibitors | 360,000 tested, 3% active; active = well fitted inhibition curve with a large enough effect; inconclusive = small, poorly fitted or top-dose-only effect; inactive = no such curve, though single readings can be large or run the other way; also: potency is read from the fitted curve at half-maximal effect; % is scaled to controls: 0 for no effect and ±100 for the full control effect; nearly all actives have a fitted effect of over 60% in size
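Kinetic colorimetric format: TGR-catalysed, NADPH-driven DTNB reduction monitored via TNB absorbance. Enzyme dispensed at 20 nM; compound exposure 15 min at room temperature before reaction start.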
Cycloheximide cs = affects cycloheximide protein synthesis inhibition readout, counter-screen; 300,000 tested, 12% active; cell reporter, cycloheximide protein synthesis inhibition counterscreen; max response, %; AID 2314; in the data active = max response mostly above about 13%, no sharp cut-off; inactive = mostly below about 14%; also: read at 38.3 µM for the half of the compounds with a filed dose; 0% is about no effect
FMDV antiviral = antivirals against foot and mouth disease virus | 410,000 tested, 1.2% active | FMDV antiviral cell-based qHTS | Potency, µM (series often up to 57.9 µM), inactives show at the highest dose activity change, negative = inhibition, actives largely listed as inhibitors; calls by dose curve; tested in HEK293T cells; also: read-out not given here; potency is read from the fitted curve at half-maximal effect; % is scaled to controls: 0 for no effect and ±100 for the full control effect; nearly all actives have a fitted effect of over 45% in size
* = called active by the depositor; ? = inconclusive; nt = no result given.

SMILES	Shiga inhibitor	Sm TGR block	Cycloheximide cs	FMDV antiviral
CCN(CCCNC(=O)CSc1cc(=O)n(C)c2cc(Cl)ccc12)c1ccccc1	nt	-1%	nt	-18%
COC(=O)C1CCN(Cc2ccc3c(c2)CN(C(=O)C(C)N2CCOCC2)CCO3)CC1 (configuration not stated)	nt	nt	nt	-6%
COc1ccc(CNC(=O)Cn2ccc3cc(S(=O)(=O)N4CCCCC4)ccc32)cc1OC	nt	-2%	nt	-2%
O=c1c2ccccc2nnn1CSc1nnc2ccccn12	99*	-30%	34*	49%
O=C(C=CC=Cc1ccccc1)c1ccc([N+](=O)[O-])cc1	nt	nt	nt	-3%
COc1cccc(C(=O)Nc2ccc(N3CCN(Cc4ccccc4)CC3)cc2)c1	43*	3%	13	?
Nc1cc(C(F)(F)F)ccc1Nc1ccccc1	77*	-7%	28*	24%
O=C(CC(=O)Nc1ccc(F)cc1F)Nc1ccc(F)cc1F	-3	9%	9	19%
COc1ccc(Nc2nc(C)c(-c3ccccc3)s2)cc1	82*	-9%	59*	29%
Cc1ccc(NC(=O)c2cc3cccc([N+](=O)[O-])c3[nH]2)cc1	84*	28%	46*	23%
CNC(=O)COC(=O)/C=C/c1ccco1	-3	25µM*	-5	-1%
O=C(O)c1cc(Oc2ccc([N+](=O)[O-])cc2)cc(Oc2ccc([N+](=O)[O-])cc2)c1	-8	nt	-7	0%
COCc1nc2ccccc2n1Cc1ccc(Br)cc1	43	-2%	26	21%
O=C(/C=C/c1ccccc1Cl)N1CCOCC1	2	-6%	19*	21%
COc1ccccc1NC(=S)NC(=O)C1CC1	-3	?	-2	28%
c1ccc(CSc2ncccn2)cc1	6	-11%	19*	50%
COc1ccccc1Nc1nc(NCc2ccco2)c2ccccc2n1	32	0%	24*	?
COc1ccc(C(=O)c2nc3ccccc3n2C(C)C)cc1OC	-7	28%	8	-15%
COc1ccc(-c2nn(-c3ccccc3)cc2/C=N/NC(=O)c2ccc(Br)o2)cc1	-3	0%	3	?
S=C(Nc1ccccc1Cl)Nc1ccc(Cl)cc1Cl	10	25µM*	1	?
O=C(/C=C/c1cccc2ccccc12)c1ccncc1	-7	-31%	2	14µM*
COc1cccc(N2C(=O)CC(N3CCC(c4nc5ccccc5[nH]4)CC3)C2=O)c1 (configuration not stated)	7	-15%	4	-21%
COc1ccc(C(=O)N/N=C(\C)CC(=O)N2CCN(C=O)CC2)cc1	24	0%	31*	6%
Cc1ccc(C)c(NC(=O)C2CCN(c3nn4c(=O)cc(C)nc4s3)CC2)c1	nt	1%	nt	-17%
c1ccc(Nc2cccc(Nc3ccccc3)c2)cc1	78*	35µM*	44*	20%
SMILES	Shiga inhibitor	Sm TGR block	Cycloheximide cs	FMDV antiviral
Cn1c(=O)c(C(=O)Nc2ccccc2S(N)(=O)=O)c(O)c2ccccc21	22	-4%	13*	18%
Cc1cc(=O)n2nc(N3CCC(C(=O)Nc4ccc(C(C)C)cc4)CC3)sc2n1	nt	4%	nt	?
O=C(NCc1ccccc1Cl)c1ccc(-n2cnc3cccnc32)cc1	nt	-6%	nt	4%
Cc1ccc(C(CC(=O)Nc2ccc(C)cc2C)N2Cc3ccccc3C2=O)cc1 (configuration not stated)	nt	0%	nt	59%
O=C(CSc1ccccc1)NC(=O)NCc1ccccc1	5	12%	-1	-3%
Cc1nn2c(=O)cc(COC(=O)c3ccc(NC(=O)COc4ccc(Cl)cc4)cc3)nc2s1	nt	7%	nt	16µM*
CC(C)c1ccc(NC(=O)CSc2ncnc3c2sc2ccccc23)cc1	nt	4%	nt	-17%
CCCS(=O)(=O)c1ncc(Cl)c(C(=O)Nc2c(C(=O)c3ccccc3)oc3ccccc23)n1	nt	-1%	nt	?
Cc1c(C)n(CCCN(C)C)c2ncnc(NCc3ccccc3)c12	26	4%	-2	-18%
O=C(NNCc1ccccc1)c1ccccc1	nt	nt	nt	-16%
Cc1sc(NC(=O)C2CCCCC2C(=O)O)c(C(N)=O)c1-c1ccccc1 (configuration not stated)	40*	3%	38*	6%

Compound activity deposited in PubChem by National Center for Advancing Translational Sciences (NCATS).
